This is a sample that favours compounds with a hit; in the whole collection about 19% have one here.
TDP1 cell noCPT = qHTS for Inhibitors of human tyrosyl-DNA phosphodiesterase 1 (TDP1): qHTS in cells in absence of CPT | DT40 Tdp1-/- hTDP1 cells, no CPT, ATP luminescence, 48 h | Potency, µM (top dose mostly 46.2 µM), inactives show at the highest dose activity change, negative = growth inhibition, actives largely listed as inhibitors | hit rate 15% among 420,000 | AID 686978, 2013; note: potency is the fitted concentration of half-maximal effect; nearly all actives have a fitted effect of over 55% in size
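No-CPT arm: Tdp1-/-;hTDP1 DT40 cells (400/well) plus compounds, incubated ≥48 hr at 37 °C. Readout CellTiter-Glo luminescence.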
DT40 TDP1 CPT = growth inhibition of DT40 Tdp1-/-;hTDP1 cells with camptothecin (screen for TDP1 inhibitors); chicken DT40 Tdp1-/-;hTDP1 cells + 20 nM CPT, ATP luminescence, 48 h; Potency, µM (series often up to 46.2 µM), inactives show at the highest dose activity change, negative = growth inhibition, hits mostly inhibitors; hit rate 12% among 420,000; AID 686979; note: potency is the fitted concentration of half-maximal effect; nearly all actives have a fitted effect of over 55% in size
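Chicken DT40 Tdp1-/- cells complemented with human TDP1, 400 cells/well, exposed to compounds plus 20 nM camptothecin for at least 48 h at 37 C; viability read as ATP content by CellTiter-Glo luminescence.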
uPA surface inh = inhibitors of cell surface uPA generation | cell surface uPA generation assay, qHTS | Potency, µM (series often up to 38.3 µM), for inactives: top-dose activity change, negative = inhibition, usual class: inhibitors | hit rate 0.31% among 330,000; active = well fitted inhibition curve with a large enough effect; inconclusive = small, poorly fitted or top-dose-only effect; inactive = no such curve, though single readings can be large or run the other way; tested in mouse RAW 264.7 cells; note: potency is the fitted concentration of half-maximal effect; nearly all actives have a fitted effect of over 55% in size
IL1B secr inh = inflammasome signaling inhibition, IL-1 beta readout. THP-1 LPS/ATP IL-1B secretion, AlphaLISA, 16 h; hits give low values. activity change, % at 57.5 µM. AID 743279. hit rate 4.7% among 360,000; in the data active = activity change below about -50%; inconclusive = mostly about -30% to -49%
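Secreted IL-1B measured by AlphaLISA bead assay after 16 h compound exposure of THP-1 cells; compounds (final up to 57.5 uM) added 1 h before LPS (250 ng/mL) and ATP (1.25 mM) stimulation; lower signal means less secretion.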
HT1080 IDH1KD tx = toxicity to HT-1080 IDH1 knockdown cells (counter line) | HT-1080 IDH1 knockdown viability, ATP luminescence, 48 h | Potency, µM (titrated, usually from 46.1 µM), inactives show top-dose activity, negative = toxicity, most hits filed as cytotoxic | hit rate 2% among 360,000 | AID 686971;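 note: potency is the fitted concentration of half-maximal effect; 0% = DMSO wells and -100% = cell-free medium wells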
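Cytotoxicity counter-line: IDH1KD HT-1080, 48 h, CellTiter-Glo. Curves classed by r2, magnitude and activity.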
HT1080NT lethal = kills 2HG-producing HT-1080-NT fibrosarcoma cells; HT-1080-NT fibrosarcoma viability, CellTiter-Glo ATP luminescence, 48 h; hit rate 1.6% among 360,000; Potency, µM (series often up to 46.1 µM), inactives show at the highest dose activity, negative = less viability, hits mostly cytotoxic;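 note: NT is the 2HG producing partner of a matched IDH1 knockdown line; potency is the fitted concentration of half-maximal effect; 0% = DMSO-treated cells and -100% = media-only wells without cells; nearly all actives have a fitted effect of over 55% in size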
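HT-1080-NT fibrosarcoma cells (2HG-overproducing), 750 cells/well in RPMI with 5% FBS, dosed after 2 h and incubated 48 h at 37C. CellTiter-Glo luminescence normalized to DMSO and no-cell wells; concentration-response curves fitted and classed.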
An asterisk follows results filed as active; ? = inconclusive; / = no result given; [ ] = dose if it differs, or a comment. Unless noted, calls come from the whole dose curve; as a rule, active = well fitted curve in the direction sought with a large enough effect; inconclusive = small, poorly fitted or top-dose-only effect, or another doubt; inactive = no such curve, though single readings can be large; an effect the other way counts as inactive or inconclusive. Unless noted, % is set by controls: 0 for no effect and ±100 for the full control effect.

SMILES	TDP1 cell noCPT	DT40 TDP1 CPT	uPA surface inh	IL1B secr inh	HT1080 IDH1KD tx	HT1080NT lethal
COc1ccc(C(=O)C2CCCN(Cc3cnc(N4CCOCC4)s3)C2)c(OC)c1 (stereo not drawn)	16µM*	-17%	-3%	23	-12%	-10%
CC(C)C[C@H]1CN=C(Nc2ccccc2)N1CC1CCC(C(C)(C)C)CC1 (stereo partly drawn)	6.5µM*	5.8µM*	-26%	-87*	?	-8%
CCCSc1ccc([C@@H]2[C@H]3C(=O)N(CC)C(=O)[C@H]3[C@]3(C(=O)OC)CCCCN23)cc1	16µM*	?	-9%	-9	-1%	-4%
OC(c1ccccc1)(c1nc(-c2cccc(F)c2)cs1)C(F)(F)F (stereo not drawn)	?	?	/	3	?	18µM*
O=C(N/N=C/c1cccnc1)c1cc(-c2ccc(Cl)cc2)nc2ccccc12	8.2µM*	?	?	-11	-7%	2%
Cc1cc(C)c(Cn2c3ccccc3c3cnn(CC(=O)NCCN4CCOCC4)c(=O)c32)c(C)c1	?	?	?	-10	-14%	3%
CC(O)CNCCOc1ccccc1OCc1ccccc1 (stereo not drawn)	?	?	-8%	-13	-6%	0%
COc1ccc(Cl)cc1C(=O)Nc1sc2c(c1C(=O)OC(C)C)CCCC2	-8%	-11%	/	/	/	/
CC1(C)SC(=S)N(/N=C/c2cccnc2)C1N(O)C(=O)Nc1ccccc1 (stereo not drawn)	-15%	0%	9%	47	5%	10%
O=C(Nc1ccccc1)C1=C[C@@H](c2coc3ccccc3c2=O)C[C@@H](OCCCCO)O1	9.2µM*	?	8%	-1	5%	5%
COc1ccc([C@H]2C[C@H](n3cc(-c4ccc(F)cc4)nn3)[C@@H](O)CN2C(=O)C2CCCCC2)cc1	18µM*	?	/	-7	-15%	-17%
COc1cc(OC)cc(C(=O)OCC(=O)Nc2ccc(N3CCCCC3)cc2)c1	-20%	-23%	0%	23	-23%	0%
CC(C)C[C@H]1CN=C(Nc2ccccc2)N1CC1CCCC1	16µM*	?	-14%	-21	0%	-3%
c1nc(NC2CCNCC2)c2cc(-c3ccoc3)ccc2n1	-10%	?	/	/	/	/
COc1cc(C=C2C(=O)OC(c3ccccc3)OC2=O)cc(Br)c1O (stereo not drawn)	23µM*	?	3%	13	5%	11%
COC(=O)c1ccc(NC(=O)Cn2ccn3nc(-c4ccc(OC)cc4)cc3c2=O)cc1	-1%	-3%	/	/	/	/
CC(=O)Nc1ccc(NC(=O)c2cccc(-c3cc4ccccc4oc3=O)c2)cc1	-2%	-17%	4%	3	4%	24%
Cc1ccc(OCCN2CCN(c3nc(NCc4ccco4)c4ccccc4n3)CC2)cc1	15µM*	?	-7%	-60*	-14%	-12%
CC(=O)Nc1c([N+](=O)[O-])cc2c3c(cccc13)CC2	-18%	-20%	/	17	0%	26%
Cc1c(C(=O)N2CCOCC2)[nH]c2c1C(=O)CC(c1ccccc1Cl)C2 (stereo not drawn)	4.1µM*	3.3µM*	?	-17	4µM*	5µM*
Cc1oc2c(c1C(=O)N1CCC(C)CC1)C(=O)c1ccccc1C2=O	12µM*	7.3µM*	10µM*	152	23µM*	21µM*
COc1cccc(NC(=O)CNc2cc(S(=O)(=O)N3CCOCC3)ccc2N2CCCC2)c1	?	?	3%	-1	6%	0%
Cc1cc(Cl)ccc1NC(=O)C1CCN(c2nnc(-n3c(C)ccc3C)s2)CC1	21µM*	?	/	/	/	/
COC(=O)c1ccc2c(=O)n3nc(Nc4ccc(F)cc4F)sc3nc2c1	6%	12%	/	/	/	/
Cn1c(-c2cccc([N+](=O)[O-])c2)cnc1NCc1cccc(F)c1	21µM*	?	-1%	-14	-3%	-5%
SMILES	TDP1 cell noCPT	DT40 TDP1 CPT	uPA surface inh	IL1B secr inh	HT1080 IDH1KD tx	HT1080NT lethal
CN(Cc1ccco1)c1ncncc1-c1ccc2c(c1)OCO2	-21%	?	/	/	/	/
O=C(c1ccc2c(=O)n3c(nc2c1)CCC3)N1CCN(S(=O)(=O)c2ccccc2Br)CC1	-6%	0%	-1%	-15	1%	1%
CCOC(=O)c1c(CC(C)C)csc1NC(=O)COC(=O)c1ccc(O)cc1	18µM*	23µM*	4%	31	-1%	-3%
O=C(CSc1nnc2ccc(-c3ccccn3)nn12)Nc1ccc(F)cc1F	-10%	-6%	1%	-8	12%	12%
Cc1ccc2oc(-c3ccc(C)c(NC(=O)c4ccc(N5CCC(C)CC5)c([N+](=O)[O-])c4)c3)nc2c1	0%	-4%	/	/	/	/
Cc1ccc(CN2C(=O)C(C)Nc3ncnc(N4CCOCC4)c32)cc1 (stereo not drawn)	?	-25%	-1%	17	-1%	-4%
COc1ccc(C2CC(c3ccc(C(F)(F)F)cc3)=NN2c2ccc(S(N)(=O)=O)cc2)cc1 (stereo not drawn)	?	18µM*	?	-26	?	?
c1ccc(C[C@H]2CN=C(Nc3ccccc3)N2CCC2CCCC2)cc1	15µM*	?	-25%	?	?	?
O=C(O)/C=C/c1cnn(-c2ccccc2)c1	-7%	2%	-1%	23	-10%	-17%
CCOC(=O)c1c(C)n(C)c2ccc(OCC(O)CN3C(=O)c4ccccc4S3(=O)=O)cc12 (stereo not drawn)	16µM*	16µM*	/	-15	?	0%
COc1cccc(C(=O)OCCNC(=O)c2cccnc2)c1	-6%	1%	-1%	66	-1%	3%
CCCn1c(=O)c2sccc2n2c(CCCC(=O)NCCc3ccc(Cl)cc3)nnc12	21µM*	?	/	/	/	/
O=C1CCCCC1Nc1ccc2ccccc2c1 (stereo not drawn)	-12%	-4%	2%	-64*	-15%	0%
O=C(COC(=O)C1C2CC3OC(=O)C1C3C2)Nc1cccc(Cl)c1 (stereo not drawn)	-9%	-1%	0%	3	1%	0%
CC(C)C[C@H]1CN=C(Nc2ccccc2)N1CC(C)C	-24%	-26%	-6%	22	-2%	-1%
CC(C)(C)OC(=O)NCc1ccc(NC(=O)c2nc[nH]c2C(=O)NCCCCCCNC(=O)c2[nH]cnc2C(=O)Nc2ccc(CNC(=O)OC(C)(C)C)cc2)cc1	5.8µM*	5.8µM*	9%	76	-2%	0%
CCc1sc(C(=O)Nc2nc(-c3ccccn3)cs2)cc1C	4.1µM*	2.9µM*	-3%	113	?	-22%
CCNc1ncc2nc(-c3cccc(C#N)c3)c(=O)n(Cc3cccc(OC)c3)c2n1	1%	10%	/	/	/	/
CN(C)c1ccc(N/C=C/C(=O)C(C)(C)C)cc1	?	18µM*	-5%	-98*	?	-21%
COc1ccccc1NC(=O)Nc1ccc2c(c1)nnn2C	-20%	-20%	3%	-23	-3%	20%
CCN(CC)C(=O)[C@H]1CC(CC(=O)NCC23CC4CC(CC(C4)C2)C3)C(=O)N2CCc3c([nH]c4ccc(OC)cc34)[C@]12C (stereo partly drawn)	13µM*	21µM*	?	-55*	-29%	-30%
Cc1ccc(C)c(-c2cc(C(=O)N/N=C/c3cccnc3)c3ccccc3n2)c1	?	?	-6%	-15	-24%	-22%
CC(O)(c1ccc(F)c(F)c1)c1nc(-c2ccc(S(C)(=O)=O)cc2)cs1 (stereo not drawn)	16µM*	?	/	3	?	-20%

Screening data from PubChem BioAssay.
